Here are results for 28 compounds from PubChem BioAssay (EPA / NIEHS).

Activity calls are given as the source filed them. Rule for the calls: active = hit-call score of the fitted dose curve at least 0.9, where 1 is the maximum; inconclusive = response in the unintended direction; inactive = score below 0.9.

In general, AC50 refers to the midpoint of the concentration-response curve, whichever way the signal moves.

The test can be described thus: Tanguay_ZF_120hpf_ActivityScore_legacy: (Legacy) Oregon State University Tanguay Lab 120 Hour Post-fertilization zebrafish Assay Score for Activity (AID 2283742).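 For AC50: dechorionated Tropical 5D wild-type zebrafish embryos held singly per well; static exposure from 6 hpf until 120 hpf at 28 °C.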 The procedure, abridged:
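Embryos are staged, enzymatically dechorionated at 4 hpf, placed individually at 6 hpf, then held in test chemical (0.64% DMSO) at 28C until 120 hpf. Mortality and malformations are scored by brightfield, with non-mortality endpoints skipped for dead embryos.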
As for `CS(=O)(=O)NC(=O)c1cc(Oc2ccc(C(F)(F)F)cc2Cl)ccc1[N+](=O)[O-]`, the call was inactive.

Regarding `Cc1ccc([N+](=O)[O-])cc1`, the compound was classed as inactive.

Take `CC(O)CCO` (stereo not drawn): the outcome was inactive.

As to `CN(C)c1ccccc1`, the compound was called inactive.

Take `CN(C)c1ccc(C(=O)c2ccc(N(C)C)cc2)cc1`: the AC50 was 32.1 µM (active).

Consider `Oc1ccccc1Cl`, for which the compound was called inactive.

With `COC(=O)c1ccccc1N`, the result was inactive.

With `N#CC(Br)(Br)C(N)=O`, the compound was called inactive.

Regarding `O=C(O)C1C2CCC(O2)C1C(=O)O` (stereo not drawn), the compound was classed as inactive.

For `CCCCCCCCOC(=O)c1ccc(C(=O)OCCCCCCCC)c(C(=O)OCCCCCCCC)c1`, the compound was called inactive.

For `c1ccc2c(c1)oc1ccccc12`, the outcome was inactive.

Regarding `CN(C)[C@@H]1C(=O)C(C(N)=O)=C(O)[C@@]2(O)C(=O)C3=C(O)c4c(O)cccc4[C@@](C)(O)[C@H]3C[C@@H]12`, the outcome was inactive.

Consider `CCC12COCN1COC2`, for which the result was inactive.

Turning to `OCCCl`, the call was inactive.

On to `Nc1cc(Cl)cc(C(=O)O)c1Cl`, for which the outcome was inactive.

With `c1ccc(NNc2ccccc2)cc1`, the result was inactive.

As to `O=[N+]([O-])C(Br)(CO)CO`, the call was inactive.

Take `O=Cc1ccco1`: the result was inactive.

With `C1=Cc2cccc3cccc1c23`, the compound was classed as inactive.

Consider `ClC1=C(Cl)C2(Cl)C3C(Cl)C=CC3C1(Cl)C2(Cl)Cl` (stereo not drawn), for which the outcome was inactive.

Turning to `CCN(CC)CCO`, the outcome was inactive.

`c1ccc(C2CO2)cc1` (stereo not drawn): the result was inactive.

For `[O-][Cl+]O`, the compound was called inactive.

On to `CC(C)(OOC(C)(C)c1ccccc1)c1ccccc1`, for which the compound was classed as inactive.

As to `O=C(Oc1ccc(Br)cc1)N1CCN2CCC1CC2`, the compound was classed as inactive.

Regarding `Clc1ccccc1Cl`, the call was inactive.

On to `CC(C)(C)OOC(C)(C)CCC(C)(C)OOC(C)(C)C`, for which the compound was classed as inactive.

In the case of `O=C(N[C@H](c1ccccc1)[C@@H]1CN2CCC1CC2)c1c(Cl)ccc(C(F)(F)F)c1Cl`, the AC50 is 28.3 µM (active).
